{"source": "PubChem BioAssay AID1671190", "about": "(National Center for Advancing Translational Sciences (NCATS), 2021)", "note": "Screen size: about 580,000 compounds; about 6,100 (1.1%) were called active. About 15% were inconclusive and are not listed. Many of the other results were omitted from the sample, so actives are more common in it than they were. Unmarked numbers belong to inactive results. The call rests on the fitted dose curve; in most records, active means well fitted inhibition curve with a large enough effect; inconclusive means small, poorly fitted or top-dose-only effect, or another doubt; inactive means no such curve, though single readings can be large or run the other way. On the % scale 0 is the no-effect control and ±100 the full control effect; potency means the concentration at half of the fitted maximal effect.", "data": [{"biological_target": "Polyunsaturated fatty acid lipoxygenase ALOX12 (Homo sapiens) (UniProt P18054)", "sequence (P18054 whole entry, looked up)": "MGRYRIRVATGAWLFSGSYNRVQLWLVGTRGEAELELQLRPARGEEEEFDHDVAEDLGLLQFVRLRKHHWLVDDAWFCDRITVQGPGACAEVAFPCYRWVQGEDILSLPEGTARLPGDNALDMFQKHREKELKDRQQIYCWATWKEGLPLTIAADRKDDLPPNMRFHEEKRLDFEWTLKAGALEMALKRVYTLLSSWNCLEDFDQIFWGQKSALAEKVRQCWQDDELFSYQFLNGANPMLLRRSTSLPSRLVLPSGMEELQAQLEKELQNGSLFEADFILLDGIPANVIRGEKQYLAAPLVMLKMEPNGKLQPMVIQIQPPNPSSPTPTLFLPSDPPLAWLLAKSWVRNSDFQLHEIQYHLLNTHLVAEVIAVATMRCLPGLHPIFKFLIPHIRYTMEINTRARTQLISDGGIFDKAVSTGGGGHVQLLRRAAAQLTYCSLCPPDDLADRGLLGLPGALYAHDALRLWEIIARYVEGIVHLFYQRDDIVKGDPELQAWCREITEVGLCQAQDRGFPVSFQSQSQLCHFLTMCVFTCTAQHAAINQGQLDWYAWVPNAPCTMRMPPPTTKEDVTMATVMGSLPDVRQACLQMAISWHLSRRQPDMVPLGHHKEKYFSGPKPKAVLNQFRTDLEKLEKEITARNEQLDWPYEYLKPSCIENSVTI", "test": "Primary qHTS assay for inhibitors of human arachidonate 12S-lipoxygenase (ALOX12): Round 2", "settings": "purified 12hLO, xylenol orange hydroperoxide absorbance; series mostly up to 108 µM; activity change, negative = inhibition: at the top concentration", "procedure,_shortened": "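Purified human 12hLO (150 nM final) in 25 mM Hepes, 0.01% Triton X-100, pH 7.0 was preincubated 15 min at room temperature with compound. Then 40 uM arachidonic acid was added, 30 min. Hydroperoxide was read by Fe-XO absorbance ratio 573/405 nm.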", "values": [{"smiles": "COc1ccc(CCN2C(=O)c3[nH]nc(-c4ccccc4O)c3C2c2ccc(C)cc2)cc1OC", "note": "(stereo not given)", "activity change, negative = inhibition": "-5.81%"}, {"smiles": "Cc1nn(-c2ccccc2)c2[nH]c(C(F)(F)F)cc(=O)c12", "activity change, negative = inhibition": "0% [at 57.4 µM]"}, {"smiles": "CCS(=O)(=O)NCC1(COc2ccc(C(F)(F)F)cn2)C[C@@H](O)[C@@H](O)C1", "note": "(stereo not given in full)", "Potency": "12.6 µM (active)"}, {"smiles": "Cc1nc(NC2CCCCC2)sc1C(=O)Nc1ccccc1", "activity change, negative = inhibition": "-47.2%"}, {"smiles": "CC(=O)c1c(N2CCOCC2)nc(=S)n(-c2cc(C)ccc2C)c1C", "activity change, negative = inhibition": "-29.5% [at 57.4 µM]"}, {"smiles": "COc1ccc2c(C)c(CCC(=O)N3CCN(C)CC3)c(=O)oc2c1", "activity change, negative = inhibition": "-5.95%"}, {"smiles": "Cc1cccc(OCC(O)CNC23CC4CC(CC(C4)C2)C3)c1", "note": "(stereo not given)", "activity change, negative = inhibition": "12%"}, {"smiles": "O=C(NC1C2CC3CC(C2)CC1C3)c1cccc(Br)c1", "note": "(stereo not given)", "activity change, negative = inhibition": "-20.3%"}, {"smiles": "N#Cc1cc(NCC(=O)N2CCNC2=O)ccc1Cl", "activity change, negative = inhibition": "14.5%"}, {"smiles": "CN(Cc1ccco1)c1cc(-c2ccccc2C(F)(F)F)ncn1", "activity change, negative = inhibition": "-17.5%"}, {"smiles": "CCn1c(SCC(=O)Nc2sc(C)c(C)c2C#N)nnc1C1CC1", "activity change, negative = inhibition": "-2.97%"}, {"smiles": "N#Cc1ccccc1Sc1ccccc1C(=O)Nc1ccc2c(c1)CCC2", "Potency": "20 µM (active)"}, {"smiles": "N#Cc1cccc(NC(=S)NCCc2ccccc2)c1", "activity change, negative = inhibition": "-47.2%"}, {"smiles": "NCCCNC(=S)NCCCN(Cc1ccc(Cl)cc1)c1ccc(Br)cn1", "Potency": "39.8 µM (active)"}, {"smiles": "Cc1csc(NC(=O)CCc2ncc(-c3ccc(Cl)cc3Cl)o2)n1", "activity change, negative = inhibition": "-11.5%"}, {"smiles": "CCC(Oc1ccc(Br)cc1)C(=O)O", "note": "(stereo not given)", "activity change, negative = inhibition": "-20.7%"}, {"smiles": "COC(=O)C(NC(C)=O)(Nc1nc2c(s1)CCCC2)C(F)(F)F", "note": "(stereo not given)", "Potency": "17.8 µM (active)"}, {"smiles": "CC(C)CC(N=C1NC(C)(C)Cc2ccccc21)C(=O)O", "note": "(stereo not given)", "activity change, negative = inhibition": "26.9%"}, {"smiles": "CCn1nnc(NC(=O)c2cc3ccccc3cc2OC)n1", "activity change, negative = inhibition": "-19.5%"}, {"smiles": "CSCC[C@@H](NC(=O)C(c1ccccc1)c1ccccc1)C(=O)O", "activity change, negative = inhibition": "-10.3%"}, {"smiles": "COc1ccc(C)cc1S(=O)(=O)N1CCN(S(=O)(=O)c2cc(C(=O)O)ccc2C)CC1", "Potency": "15.8 µM (active)"}, {"smiles": "COc1ccc(C(=O)N2CCC([C@@H]3CNC[C@H]3CO)CC2)cc1OC", "activity change, negative = inhibition": "42.4%"}, {"smiles": "COCCN1C(=O)C(O)=C(C(=O)c2ccc(C)o2)C1c1ccc(O)c(OC)c1", "note": "(stereo not given)", "Potency": "17.8 µM (active)"}, {"smiles": "CCc1nnc(NS(=O)(=O)c2ccc(NC(=S)NC(=O)c3cccs3)cc2)s1", "Potency": "22.4 µM (active)"}, {"smiles": "NNc1nc2c(Cl)cccc2s1", "Potency": "17.8 µM (active)"}, {"smiles": "COc1cccc(CN2CCC(C(=O)NC(c3ccc4c(c3)OCO4)c3ccccn3)CC2)c1", "note": "(stereo not given)", "activity change, negative = inhibition": "-2.37%"}, {"smiles": "CS(=O)(=O)c1ccc(-c2csc(NC3CCCCC3)n2)cc1", "activity change, negative = inhibition": "-2.88%"}, {"smiles": "O[C@@H]1C[C@H](c2ccccc2)N(Cc2cccs2)C[C@H]1n1cc(C2CC2)nn1", "activity change, negative = inhibition": "0%"}, {"smiles": "O=C(Nc1ccnc(Cl)c1)C1CC2CCC1C2", "note": "(stereo not given)", "activity change, negative = inhibition": "-11.1%"}, {"smiles": "O=C(c1ccc2c(c1)OCO2)N1CCC2(C1)C(=O)Nc1ccccc12", "note": "(stereo not given)", "activity change, negative = inhibition": "5.73% [at 6.33 µM]"}]}]}
